This note sets out measurements from PubChem BioAssay AID686940 (The Scripps Research Institute Molecular Screening Center, 2013).

About 2,600 (0.7%) of roughly 370,000 compounds were called active. The sample holds actives, similar compounds and a random draw of the others, so the mix is not that of the screen. Unmarked numbers belong to inactive results.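 The calls were made as follows: active = inhibition above a per-plate cutoff, mean inhibition of test wells between control levels plus 3 SD (cut at about 38% in these data); inactive = the rest.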

The target of this test is COUP transcription factor 2 (Homo sapiens) (UniProt P24468). The test is described as follows: NR2F2 transcriptional activity inhibitors, primary screen, cell-based, luciferase reporter, HEK293T, luminescence (AID 686940).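 Also: cells cotransfected with COUP-TFII expression vector driving the NGFI-A reporter; 0% = median of COUP-TF2 test wells and 100% = reporter-only cells.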 The note with it: HEK293T NGFI-A luciferase reporter, at 8.6 µM, stronger effect = higher value. (In general: A reporter such as luciferase makes a cellular process visible.)
Chain of COUP transcription factor 2 (Homo sapiens) (P24468 whole entry, looked up): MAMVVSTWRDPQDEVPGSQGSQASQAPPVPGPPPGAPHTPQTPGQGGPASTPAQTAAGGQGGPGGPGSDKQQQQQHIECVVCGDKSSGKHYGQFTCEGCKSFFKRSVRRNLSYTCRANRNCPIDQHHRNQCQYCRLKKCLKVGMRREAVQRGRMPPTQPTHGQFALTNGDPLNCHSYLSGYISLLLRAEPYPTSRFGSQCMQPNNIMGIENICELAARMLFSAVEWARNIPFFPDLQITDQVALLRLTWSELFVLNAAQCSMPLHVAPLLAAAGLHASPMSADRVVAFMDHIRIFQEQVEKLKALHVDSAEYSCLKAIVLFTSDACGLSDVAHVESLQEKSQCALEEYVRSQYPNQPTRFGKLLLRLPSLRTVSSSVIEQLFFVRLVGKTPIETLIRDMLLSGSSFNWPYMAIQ
Usually inhibition stands for the change of the read-out against control, counted positive when it falls. Consider `CN(C)[C@H]1CCN(c2cccc3c2S(=O)(=O)N2CC[C@H](C2)O3)C1`, for which the inhibition is -16.6%.

On to `O=C(NCc1ccc(Cl)cc1)C1CCCN(c2nc3ccccc3o2)C1` (stereo unspecified), for which the inhibition is 18.9%.

For `CC(=O)c1cc(-c2ccc3ccccc3c2)c(=O)n2c1CCC2`, the inhibition was 16.2%.

With `O=C(CNC(=O)c1ccccc1)OC(C(=O)Nc1cc([N+](=O)[O-])ccc1F)c1ccccc1` (stereo unspecified), the inhibition is 1.21%.

As to `Cc1ccc(NC(=O)COc2coc(CN3CCc4ccccc4C3)cc2=O)cc1Cl`, the inhibition is 8.3%.

As for `CC(C)OCCCNc1ncnc2c1[nH]c1ccc(F)cc12`, the inhibition was 62.2% (active).

Take `CCOC(=O)[C@]12CCCC3=C1N(CCC3)C(=O)[C@@H](CC(=O)NCC13CC4CC(CC(C4)C1)C3)C2`: the inhibition is 21.7%.

As for `COc1ccc(-n2c(C)cc(C(=O)CSc3nnc(-c4cccs4)o3)c2C)cc1`, the inhibition is 54.9% (active).

`CC(C)C(C#CC1CC1)N(Cc1ccc2c(c1)OCO2)C(N)=NC(=O)/C=C/c1cccc(C(F)(F)F)c1` (stereo unspecified): the inhibition is -0.2%.

For the compound `NS(=O)(=O)c1ccc(CCNc2nc(C(F)(F)F)nc3ccccc23)cc1`, the inhibition is 46.6% (active).

For `COCCn1c(SCC(=O)Nc2nc(C)cs2)nnc1C(C)C`, the inhibition was -1.64%.

As to `O=C(O)c1ccc(NC(=O)c2ccc(COc3ccc(Cl)cc3)o2)cc1`, the inhibition was -7.9%.

For the compound `CN(C)Cc1cn(-c2ccc(-c3noc4c3C(=O)N(CC(=O)N3CCOCC3)CC4)cc2)nn1`, the inhibition was 6.87%.

Regarding `C=CCN1C(=O)[C@H](CC(=O)N2CCN(C(=O)OCC)CC2)[C@@]2(C(=O)OCC)CCCC=C12`, the inhibition was -10.2%.

In the case of `CN1C(=O)c2cc(NS(C)(=O)=O)ccc2OC[C@@H]2O[C@@H](CC(=O)NCc3ccc(-c4ccccc4)cc3)CC[C@H]21`, the inhibition was -21.8%.

In the case of `COCc1ccc(C(=O)NC2CC(C)(C)Cc3c2cnn3-c2ccc(C)cc2)o1` (stereo unspecified), the inhibition was -7.12%.

In the case of `O=C(Nc1cc(F)cc(F)c1)OC1CCC12CCC(c1ccccc1)CC2` (stereo unspecified), the inhibition was 19%.

Regarding `O=C(C1CCCN1S(=O)(=O)c1ccccc1)N1CCc2ccccc2C1` (stereo unspecified), the inhibition was 7.01%.

Consider `CCOc1ccc(Br)cc1CSC(=N)N`, for which the inhibition was 22.1%.

As for `O=C(NCc1ccncc1)C(=O)NCc1ccco1`, the inhibition was 2.85%.

In the case of `COc1ccccc1CNc1nc(Nc2ccccc2Cl)c2sccc2n1`, the inhibition is 60.3% (active).

Turning to `COc1ccccc1CNC(=O)c1ccc(Cl)c(S(=O)(=O)N2CCCC2)c1`, the inhibition was 0.19%.

Consider `CCCCn1c(SCC(=O)N2CCCC2=O)nc2cc(S(N)(=O)=O)ccc21`, for which the inhibition was -5.45%.

As for `CCn1c(=O)c(=O)[nH]c2c(=O)oc3ccc(S(=O)(=O)Nc4ccc(OC)cc4)cc3c21`, the inhibition was 4.47%.

Take `O=S1(=O)c2c(NCc3ccco3)cccc2Oc2ccccc2CN1Cc1cn(Cc2cccc(C(F)(F)F)c2)nn1`: the inhibition is -1.36%.

Take `Cc1ccc(Cn2cc(CN3[C@@H](CC(C)C)COc4ccc(Cl)cc4S3(=O)=O)nn2)cc1`: the inhibition is -4.67%.

In the case of `COc1cc(/C=C/C(=O)N2CCc3ccccc3C2)cc(OC)c1OC`, the inhibition was -52.5%.

Consider `CCCCNC(=O)C[C@H]1C(=O)N(Cc2ccc(OC)cc2)C2=CCCC[C@@]21C(=O)OCC`, for which the inhibition is 7.45%.

In the case of `CCCNC(=O)Nc1ccc2c(c1)C(=O)N(C)[C@H]1CC[C@H](CC(=O)NCC3CCCCC3)O[C@@H]1CO2`, the inhibition was 9.56%.

In the case of `CN(O)C(=S)c1ccccc1`, the inhibition was 43.2% (active).

Take `CCC(C)[C@@H](C(=O)OC)N(CCc1cn(Cc2ccccc2)nn1)S(=O)(=O)c1ccccc1Br` (stereo partly specified): the inhibition is -9.93%.

In the case of `CCOC(=O)C1=C(c2ccc(OC)cc2)C(=O)c2ccccc2C1=O`, the inhibition was 74.4% (active).

Turning to `Cc1nc(-c2ccc(Cl)cc2)sc1C1(C)CC(c2ccccc2F)=NO1` (stereo unspecified), the inhibition was -23.8%.

As to `COC(=O)C1CN(CCc2ccccc2)CCS(=O)(=O)N1Cc1cccc(Cl)c1` (stereo unspecified), the inhibition is -5.31%.

With `COC(=O)C1CN(CC(C)C)CCS(=O)(=O)N1Cc1ccc(F)cc1` (stereo unspecified), the inhibition is 6.54%.

For the compound `O=C(c1c[nH]c2ccccc12)N1CCC(Oc2cccnc2)CC1`, the inhibition was -3.41%.

For the compound `CCOC(=O)c1cccc(NC(=O)CN(C)S(=O)(=O)c2ccc(-c3cocn3)s2)c1`, the inhibition is -17.4%.

Regarding `O=C(CSc1nc2ccccc2s1)N=Nc1c(O)[nH]c2ccccc12`, the inhibition was 8.58%.

With `Clc1ncn(CCOc2ccccc2)c1Cl`, the inhibition is 6.16%.

For the compound `O=C(OC12CCCN(C1)/C(=C/c1ccccc1)C2)c1ccco1` (stereo unspecified), the inhibition is -14.4%.

On to `Cn1ccc(=NC=C(C#N)C#N)c2ccccc21`, for which the inhibition was -6.63%.
